The full list was thinned out, with hits kept by preference.
GIRK2 act: activators of NPY4-receptor-primed GIRK2 channels, summary, cell-based, HEK293, thallium flux; 34,000 tested, under 10 active; activation (% efficacy), % for hits at 37.5 µM; HEK293 GIRK2/NPY4 cells, thallium flux fluorescence; G protein-activated inward rectifier potassium channel 2 (Homo sapiens), P48051; AID 1259324, 2017;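 active means primary screen hit, no activity in plain HEK293 cells, and in GIRK2-only cells above 5% efficacy rising with concentration; inactive means the rest, including fluorescent compounds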;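 further: efficacy is normalized control-subtracted fluorescence 15 s after thallium addition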
Target sequence (P48051 whole entry, looked up): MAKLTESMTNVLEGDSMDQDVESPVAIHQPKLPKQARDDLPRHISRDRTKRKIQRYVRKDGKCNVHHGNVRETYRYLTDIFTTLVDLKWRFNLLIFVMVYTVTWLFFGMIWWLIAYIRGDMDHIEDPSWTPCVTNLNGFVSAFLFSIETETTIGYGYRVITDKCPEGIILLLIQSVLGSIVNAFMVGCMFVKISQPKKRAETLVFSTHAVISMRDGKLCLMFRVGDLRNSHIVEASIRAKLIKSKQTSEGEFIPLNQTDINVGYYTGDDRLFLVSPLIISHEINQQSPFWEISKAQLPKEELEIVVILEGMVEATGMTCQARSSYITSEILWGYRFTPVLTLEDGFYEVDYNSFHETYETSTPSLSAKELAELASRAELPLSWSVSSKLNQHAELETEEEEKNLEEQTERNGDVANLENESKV
AMPAR-TARP mod: modulators of GluA2-stargazin AMPA receptor complexes, primary screen, cell-based, membrane potential dye. HEK293 GluA2+stargazin, membrane potential dye (FDSS), glutamate EC50; hits were called plate by plate, in both directions. AID 1259245, 2017. Voltage-dependent calcium channel gamma-2 subunit (Mus musculus) + Glutamate receptor 2 …. 40,000 tested, 3.5% active. calls only at 30 µM;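 active means any of four per-well response measures lying three or more SD from its plate-wide compound average, in either direction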
Calls only; - = inactive; . = no result shown; + = active, no number.

SMILES	GIRK2 act	AMPAR-TARP mod
O=C(C1CC1)N1CCc2ccc(NS(=O)(=O)c3ccc4c(c3)CCCC4)cc21	-	+
COc1ccc(-c2cn(CC(=O)N(C)c3cccc(C)c3)nc2N2CCOCC2)cc1	-	.
CCC(=O)Nn1cnc2c(cnn2C(C)(C)C)c1=O	.	-
O=C(NCCCN1CCOC(c2ccccc2)C1)c1ccco1 (centres undefined)	-	-
COc1ccc(C)cc1NC(=O)c1ccc(=O)n(Cc2cc(C)ccc2C)c1	-	-
Cc1nn(-c2nc3ccccc3[nH]2)c(=O)c2ccccc12	.	+
COc1ccccc1-c1nnc2ccc(OCCNC(=O)c3c(F)cccc3Cl)nn12	-	-
CN(C)CCCNC(=O)C(=O)Nc1ccc2c(c1)OCCO2	-	-
Cc1cc(C)nc(NS(=O)(=O)c2ccc(NC(=O)c3ccc(Cl)cc3)cc2)n1	-	-
COC(=O)c1ccc(NC(=O)c2cc(=O)c(OC)co2)cc1	-	-
Cc1cc(NC(=O)C(=O)NCCC(C)C)ccc1N1CCCC1=O	-	-
CCC(=O)Nc1nnc(-c2ccc3c(c2)CCCC3)o1	-	-
O=C(NC(c1ccccc1)c1ccccc1)N1CCC(c2cccs2)CC1	-	-
COc1cc(OC)cc(C(=O)Nc2nnc(-c3ccc(OC)cc3OC)o2)c1	.	-
COc1ccc(C(=O)Nc2nnc(-c3ccc(OC)c(OC)c3)o2)cc1OC	-	+
CN(C)C(CNC(=O)C(=O)NC1CC1)c1ccc(F)cc1 (centres undefined)	-	-
O=C(Cn1nc(S(=O)(=O)c2ccccc2)ccc1=O)Nc1ccccc1F	-	-
COc1ccc(NC(=O)Cn2cc(OC)c(=O)cc2CSc2nnc(C)s2)cc1	-	-
CCN(CC)c1ccc(C2C(C(=O)Nc3cccc(C(F)(F)F)c3)=C(C)NC3=C2C(=O)CCC3)cc1 (centres undefined)	.	-
COC(=O)c1ccc(CSc2c(CC(C)C)cnc3c2c(=O)n(C)c(=O)n3C)cc1	.	-
COc1cc(-n2nnc(C(=O)NCCc3ccccc3)c2N)ccc1Cl	-	-
COc1ccc(OC)c(NC(=O)/C(C#N)=C/c2ccc(C(C)C)cc2)c1	-	-
COc1ccc(OC)c2sc(N(CCN3CCOCC3)C(=O)/C=C/c3ccc([N+](=O)[O-])cc3)nc12	-	-
COc1ccc(NC(=O)c2cc(=O)c(OC)co2)c(OC)c1	-	+
O=C(NC1CCCCCC1)C1c2ccccc2C(=O)N1CCC1=CCCCC1 (centres undefined)	-	+
SMILES	GIRK2 act	AMPAR-TARP mod
COc1ccc(OCC(=O)Nc2ccc(CC(=O)N3CCOCC3)cc2)cc1	-	+
C=CCN(CC=C)C(=O)c1cc(-c2ccccc2)nc2ccccc12	.	+
O=C(C1CCCC1)N1CCc2ccc(NS(=O)(=O)Cc3ccccc3)cc21	-	+
CCS(=O)(=O)N1CCCc2cc(NC(=O)NCc3ccccc3)ccc21	-	-
CC(=O)c1sc(NC(=O)Cc2ccc(S(C)(=O)=O)cc2)nc1C	.	-
CNC(=O)c1nsc(C(=O)NCc2cccc(C(F)(F)F)c2)c1N	-	-
O=C(C1COc2ccccc2O1)N(Cc1ccsc1)C1CC1 (centres undefined)	-	.
CC1CN(C(=O)Cc2cc(-c3ccc4c(c3)OCO4)on2)CC(C)O1 (centres undefined)	-	-
CCN(C1CCCCC1)S(=O)(=O)c1ccc(C(=O)Nc2ncnc3sccc23)cc1	-	+
COc1ccc(S(=O)(=O)N2CCN(c3ccc(Nc4cccc(C)n4)nn3)CC2)cc1Cl	-	+
O=C(Nc1ccc(N2CCCCC2=O)cc1)c1cccs1	-	-
CC12CCC(C(=O)Nc3ccccc3N3CCOCC3)(CC1=O)C2(C)C (centres undefined)	-	-
O=C1c2ccccc2C(O)(Cc2ccccc2)N1CCCN1CCOCC1 (centres undefined)	.	-
O=C(Cn1c(-c2cnccn2)nc2ccccc21)Nc1ccc(F)c(Cl)c1	-	+
COCCNC(=O)Cc1ccc(NS(=O)(=O)c2cc(F)ccc2F)cc1	-	-
COc1ccc(OC)c(CNC(=O)Cc2nnc(-c3cnccn3)o2)c1	-	.
O=C(NCCc1ccccc1)C(=O)NCC1CCN(C(=O)COc2ccccc2)CC1	-	+
CSc1ccc(CNC(=O)Cn2cc(-c3nc(-c4ccc(Cl)cc4)no3)ccc2=O)cc1	-	-
COC(=O)c1ccccc1NC(=O)Cn1cc(-c2ccccc2)c(N2CCOCC2)n1	-	+
Cc1c(NS(=O)(=O)c2cccc(S(C)(=O)=O)c2)c(=O)n(-c2ccccc2)n1C	-	.
O=C(c1c[nH]c2ccccc12)N1CCN(c2ccc(N3CCOCC3)nn2)CC1	-	-
CCCC(=O)N(CCN1CCOCC1)c1nc2c(OC)ccc(OC)c2s1	.	+
CSc1ccccc1C(=O)N1CCC(c2cccs2)CC1	-	+
COc1ccc2sc(=NC(=O)c3ccno3)n(CCSC)c2c1	-	+
CCC(C)NC(=O)/C=C/c1c(Cl)cccc1Cl (centres undefined)	-	-
SMILES	GIRK2 act	AMPAR-TARP mod
Cc1nnsc1C(=O)N1CCC(CNC(=O)c2c(-c3ccccc3Cl)noc2C)CC1	-	-
COc1cc([N+](=O)[O-])cc2cc(C(=O)N3CCN(c4cccc(C(F)(F)F)c4)CC3)c(=O)oc12	-	+
CCc1ccc(OCCOCC(O)CN2CCN(c3ccccc3F)CC2)cc1 (centres undefined)	.	-
COc1nn(C)cc1C(=O)N1CCC(c2nnc(C(C)C)o2)CC1	-	-
COc1ccc(S(=O)(=O)NCC2CCN(c3ncccn3)CC2)cc1F	-	-
COc1ccccc1-c1nnc(NC(=O)Cc2ccc(S(C)(=O)=O)cc2)o1	.	+
Cn1cccc1C(O)CNC(=O)c1c(F)cccc1Cl (centres undefined)	-	-
COc1cccc(OCCOCC(O)CN2CCN(c3ccccc3F)CC2)c1 (centres undefined)	.	+
COc1ccc(Cl)cc1C(=O)NCC(O)(c1cccs1)C1CC1 (centres undefined)	-	+
COc1ccc(-n2nc3c(c2NC(=O)C(=O)N2CCCCC2)CS(=O)(=O)C3)cc1	-	-
O=C(Nc1ccc2c(c1)N(C(=O)c1cccs1)CC2)c1ccc2c(c1)OCO2	-	.
CCCS(=O)(=O)Nc1ccc2c(c1)N(S(=O)(=O)c1ccccc1)CCC2	.	-
O=C(Cc1cccc2ccccc12)NCC1CCN(C(=O)COc2ccccc2)CC1	-	+
Cc1nn(-c2ccc(F)cc2)c2ncc(C(=O)NCc3ccccc3Cl)c(Cl)c12	.	-
COc1ccc(Cl)cc1NC(=O)N1CCN(c2ccc3nncn3n2)CC1	-	-
O=C(NCc1cccs1)c1coc(NC(=O)c2ccco2)n1	-	+
CCOC(=O)c1c(NC(=O)COc2cccc3c2CCN(Cc2ccc(Br)cc2)C3=O)sc2c1CCC2	.	+
O=C(COc1ccc(Cl)cc1)NCC1CCN(Cc2ccco2)CC1	-	.
O=C(Nc1nnc(Cc2ccc(Cl)s2)o1)c1nc2ccccc2s1	-	.
COC(=O)c1ccc2c(=O)n(Cc3ccc(C(=O)NC4CCCC4)cc3)c(=S)[nH]c2c1	-	-

Source: PubChem (several laboratories)
